# Test results as given in PubChem BioAssay (NCATS).
# Values without a mark were called inactive. Calls of active or inactive are those of the source. The call rests on the fitted dose curve; in most records, active means well fitted inhibition curve with a large enough effect; inconclusive means small, poorly fitted or top-dose-only effect; inactive means flat fitted curve, though single readings scatter.
# Molecular target: Flap endonuclease 1 (Homo sapiens) (UniProt P39748)
# Experiment: qHTS Validation Assay for the Inhibitors of Human Flap endonuclease 1 (FEN1) (AID 488816)
# Conditions: FEN1 nuclease activity, fluorogenic DNA substrate; series mostly up to 57.1 µM; activity, negative = inhibition: at the top concentration
# Description: The major human flap endonuclease FEN1 is an efficient structure-specific enzyme that recognizes and cleaves a 5'-unannealed DNA flap. It belongs to the RAD2 family nucleases, which are involved in DNA metabolism and are highly conserved in prokaryotes and eukaryotes. FEN1 is a key enzyme in DNA replication, repair and maintenance of genomic stability. 5'-flap removal by FEN1 is critical for Okazaki fragment processing during lagging strand DNA synthesis, long-patch base excision repair (LP BER), and regulating or facilitating recombination events. […] Deletion of the yeast FEN1 gene, i.e. rad27, results in an increased frequency of short DNA (3-32 bp) repeats, micro- and mini-satellite formation, trinucleotide repeat expansion, spontaneous recombination events, and a severe growth defect in association with cell cycle arrest in late S/G2 phase. […] Cells from fen1-/- blastocysts show increased apoptotic cell death after ionizing radiation treatment, and chicken cells lacking the fen1 gene are hypersensitive to DNA alkylating agents, e.g. methylmethane sulfonate (MMS) and N-methyl-N'-nitro-N-nitrosoguanidine (MNNG), as well as hydrogen peroxide.
# FEN1 is found to be increased in many human cancers, including lung, brain cancer, gastric cancer, prostate cancer, pancreatic cancer and breast cancer. […] In particular, elevation of FEN1 in hormone refractory human prostate cancer cells correlates with resistant to various anticancer agents including ionizing radiation, doxorubicin, paclitaxel and vinblastine.
# Three uL of reagents (buffer in column 3 and 4 as negative control and 10 nM FEN1 in columns 1, 2, and 5-48) were dispensed into 1,536-well black solid-bottomed plate. Compounds (23 nL) were transferred via Kalypsys pin tool equipped with 1536-pin array (10 nL slotted pins, V&P Scientific, San Diego, CA). The plates were then incubated for 15 min at room temperature, and 1 uL substrate (50 nM final concentration) were added to start the reaction read twice at 0 min read and 15 min on ViewLux reader. Throughout the screen, reagent bottle and all liquid lines were chilled and made light-tight to minimize reagent degradation. All screening operations were performed on a fully integrated robotic system (Kalypsys, San Diego, CA) containing one RX-130 and two RX-90 anthropomorphic robotic arms (Staubli, Duncan, SC). Library plates were screened starting from the lowest and proceeding to the highest concentration, and a "double-dipping" step of the highest concentration was required to access higher concentrations of compounds. Vehicle-only plates, with DMSO being pin-transferred to the entire column 5-48 compound area, were inserted uniformly at the beginning and the end of each library in order to monitor for and record any shifts in the background, which can be affected by reagent dispensers or loss in enzyme activity overtime. Screening data was corrected, normalized, and concentration-effect relationships were derived by using publicly-available curve fitting algorithms developed in-house (http://ncgc.nih.gov/pub/openhts). A four parameter Hill equation was fitted to the concentration-response data by minimizing the residual error between the modeled and observed responses.
# On the % scale 0 is the no-effect control and ±100 the full control effect; potency means the concentration at half of the fitted maximal effect.
# Chain of Flap endonuclease 1 (Homo sapiens) (P39748 whole entry, looked up): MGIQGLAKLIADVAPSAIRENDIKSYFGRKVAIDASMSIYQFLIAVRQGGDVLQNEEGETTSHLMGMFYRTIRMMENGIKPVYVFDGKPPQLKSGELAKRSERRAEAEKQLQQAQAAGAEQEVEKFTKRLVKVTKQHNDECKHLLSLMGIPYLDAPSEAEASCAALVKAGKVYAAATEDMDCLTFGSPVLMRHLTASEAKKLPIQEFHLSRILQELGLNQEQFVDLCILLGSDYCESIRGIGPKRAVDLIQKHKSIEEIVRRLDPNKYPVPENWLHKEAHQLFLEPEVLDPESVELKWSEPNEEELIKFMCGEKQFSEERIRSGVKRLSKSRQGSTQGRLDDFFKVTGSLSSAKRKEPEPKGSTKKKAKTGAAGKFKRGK
Compound,"activity, negative = inhibition",Potency
Cc1[nH]c(=O)c(C#N)cc1-c1ccc2nccn2c1,-5.43%,–
CN1CCN(CCCN2c3ccccc3Sc3ccc(C(F)(F)F)cc32)CC1,-15.2%,–
O=c1n(CCCN2CCN(c3cccc(Cl)c3)CC2)nc2ccccn12,-4.22%,–
CC(C)C[C@H](NC(=O)[C@@H](O)[C@H](N)Cc1ccccc1)C(=O)O,-3.32%,–
OC(CN1CCC(Cc2ccc(F)cc2)CC1)c1ccc(Cl)cc1 (stereo not given),-3.77%,–
Nc1nc2ccc(OC(F)(F)F)cc2s1,-3.75%,–
O=C(O)COCCN1CCN(C(c2ccccc2)c2ccc(Cl)cc2)CC1 (stereo not given),-3.04%,–
CC(C[N+](C)(C)C)OC(N)=O (stereo not given),-2.64%,–
N=c1nc(N2CCCCC2)cc(N)n1O,-4.15%,–
Cc1[nH]c(=O)c(C#N)cc1-c1ccncc1,-10.8%,–
CCCCNc1cc(C(=O)O)cc(S(N)(=O)=O)c1Oc1ccccc1,4.39%,–
OC(CCN1CCCCC1)(c1ccccc1)C1CC2C=CC1C2 (stereo not given),-4.07%,–
CCOC(=O)C1=C[C@]2(CC)CCCN3CCc4c(n1c1ccccc41)[C@@H]32,-8.38%,–
CC(=O)Oc1ccccc1C(=O)O,-11.4%,–
Cc1oncc1C(=O)Nc1ccc(C(F)(F)F)cc1,-7.13%,–
c1ccc([C@H]2CN3CCSC3=N2)cc1,-4.16%,–
CCOC(=O)N1CCC(=C2c3ccc(Cl)cc3CCc3cccnc32)CC1,-9.48%,–
CCC(C)N(C)C(=O)c1cc2ccccc2c(-c2ccccc2Cl)n1 (stereo not given),-8.29%,–
O=C(Nc1nc2ccccc2n1CCN1CCOCC1)c1cccc([N+](=O)[O-])c1,-8.53%,–
O=NN(CCCl)C(=O)NCCCl,-11%,–

Compound,"activity, negative = inhibition",Potency
CCn1cc(C(=O)O)c(=O)c2cc(F)c(N3CCNC(C)C3)c(F)c21 (stereo not given),-15.3%,–
Cn1cnc([N+](=O)[O-])c1Sc1ncnc2nc[nH]c12,-17%,–
Clc1cccc(Cl)c1NC1=NCCN1,-7.35%,–
O=C1CCc2cc(OCCCCc3nnnn3C3CCCCC3)ccc2N1,-6%,–
C[C@]12CCC(=O)C=C1CC[C@@H]1[C@@H]2[C@@H](O)C[C@@]2(C)[C@H]1CC[C@]2(O)C(=O)CO,-0.66%,–
Nc1ccc(S(=O)(=O)Nc2ccnn2-c2ccccc2)cc1,-3%,–
N[C@@H]1CONC1=O,0.335%,–
CC(C)(Sc1ccc(CCN(CCCCC2CCCCC2)C(=O)NC2CCCCC2)cc1)C(=O)O,-16.4%,–
Cc1ccc(N(CC2=NCCN2)c2cccc(O)c2)cc1,-3.62%,–
CNC[C@H](O)c1cccc(O)c1,-2.3%,–
O=C1CCC(N2C(=O)c3ccccc3C2=O)C(=O)N1 (stereo not given),0.0214%,–
CC(C)NCC(O)COc1ccc(COCCOC(C)C)cc1 (stereo not given),-6.42%,–
Cc1ccccc1C(OCCN(C)C)c1ccccc1 (stereo not given),-5.44%,–
NC[C@H](O)c1ccc(O)c(O)c1,–,2120 nM (active)
Cc1cccc(-c2[nH]c(C(C)(C)C)nc2-c2ccc3nccnc3c2)n1,-2.39%,–
NCCCC(N)(C(=O)O)C(F)F (stereo not given),-9.14%,–
NC(=O)c1cnccn1,-7.07%,–
C1COC(NC(C2CC2)C2CC2)=N1,-0.279%,–
Cc1cn[nH]c1,0.107%,–
CCN(CC)CCCC(C)Nc1ccnc2cc(Cl)ccc12 (stereo not given),-7.92%,–
